Bioassay records from PubChem BioAssay.
Rows were chosen to be rich in hits. Some 21% of all compounds tested hit in one or more screens of this group.
Pf growth 96h: P. falciparum growth inhibition at 96 hour, primary screen for plastid delayed-death inhibitors; P. falciparum luciferase reporter growth, 96 h; AID 504834; 6.9% of 320,000 active; Potency, µM (top dose mostly 28.7 µM), most hits filed as inhibitors
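96 h incubation, 37 C, 5% CO2, of luciferase-reporter P. falciparum-infected RBCs (2% hematocrit, 0.05% parasitemia final) with test compounds; endpoint luminescence.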
NS1 inh: blocks influenza NS1 protein function; Potency, µM (titrated, usually from 46.1 µM); 0.4% of 270,000 active; calls by dose curve; further: actives are rising curves; nearly all actives have a fitted effect of over 50% in size
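Growth recovery, yeast-based: influenza A NS1 expressed in S. cerevisiae causes slow growth, and suppressors are detected by OD600. The parent strain without NS1 is used as positive control.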
Pf growth 48h: inhibits P. falciparum growth in the first generation, 48 h; P. falciparum luciferase growth in erythrocytes, 48 h; Potency, µM (highest dose often 28.7 µM), usual class: inhibitors; 5.9% of 310,000 active; AID 504832
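First compound was added to culture medium, then infected red cells at 0.1% parasitemia and 2% hematocrit (final). After incubation at 37 C under 5% CO2, luciferase detection reagent was dispensed and light output recorded.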
Sm TGR inh: blocks Schistosoma mansoni thioredoxin glutathione reductase; purified TGR, DTNB reduction, TNB absorbance 405 nm; 3% of 360,000 active; Potency, µM (titrated, usually from 114 µM), most hits filed as inhibitors; Q962Y6; AID 485364; further: nearly all actives have a fitted effect of over 60% in size
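TGR 20 nM + NADPH 100 uM (dispensed conc.), cpd preinc 15 min RT; start with NADPH (500 uM addition) then DTNB (15 mM addition). Kinetic TNB absorbance, 405 nm filter. Four-parameter Hill fit across titration.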
Cycloheximide cs: counter-screen for Shiga toxin inhibitors: cycloheximide protein synthesis inhibition; cell reporter, cycloheximide protein synthesis inhibition counterscreen; max response, %; 12% of 300,000 active; AID 2314; in the data active means max response mostly above about 13%, no sharp cut-off; inactive means mostly below about 14%; further: read at 38.3 µM for the half of the compounds with a filed dose
Shiga inhibitor: blocks Shiga toxin action in Vero cells; inhibition, % at 38.7 µM; 9.2% of 290,000 active; AID 2315; Vero cells, Shiga toxin protein synthesis inhibition reporter; in the data active means inhibition mostly above about 28%, no sharp cut-off; inactive means mostly below about 43%
Large screens that a line does not name were inactive. Unless noted, the call rests on the fitted dose curve; in most records, active means well fitted curve in the direction sought with a large enough effect; inconclusive means small, poorly fitted or top-dose-only effect, or another doubt; inactive means no such curve, though single readings can be large; an effect the other way counts as inactive or inconclusive.

O=C(OCc1nnc(-c2ccccc2)o1)C1CC(=O)N(CCc2ccccc2)C1 (configuration not stated)	none (no result: NS1 inh, Cycloheximide cs, Shiga inhibitor)
COc1ccc(CCNC(=O)c2ccc(C)s2)cc1OC	none (no result: Sm TGR inh)
CC(=O)N1CCN(C(=O)c2cc3c(s2)CCC(C)C3)CC1 (configuration not stated)	none (no result: NS1 inh, Cycloheximide cs, Shiga inhibitor)
O=C(O)c1ccc(COc2ccc(/C=N/NC(=O)c3cccs3)cc2)cc1	none
CC(=O)c1sc(-c2ccc(F)cc2F)nc1C	none
CC(NC(=O)c1cc(COc2ccccc2)on1)c1nccs1 (configuration not stated)	Pf growth 96h inconclusive, Cycloheximide cs 28, Shiga inhibitor 75
CC1NC(=O)NC1CCCCCC(=O)NCCc1ccccc1 (configuration not stated)	Sm TGR inh 32µM (no result: Pf growth 96h)
C=CCN(c1ccc(C(=O)NCCSc2ccccc2)cc1)S(C)(=O)=O	Pf growth 96h 14.7µM, Cycloheximide cs 33.4, Shiga inhibitor 119.7
CC1CSc2n(-c3cccc(C(F)(F)F)c3)cc(-c3ccccc3)[n+]21 (configuration not stated)	Pf growth 96h inconclusive, Pf growth 48h 1.9µM
CCC(=O)c1ccc(OCC(O)CNCCc2ccc(Cl)cc2)cc1 (configuration not stated)	Pf growth 96h inconclusive, Pf growth 48h 12µM
Cc1ccc(C(=O)N2CCCC(C(=O)c3ccc(Oc4ccccc4)cc3)C2)cn1 (configuration not stated)	Pf growth 96h 8.28µM
Nc1nnc(CC(=O)N/N=C/c2ccc(-c3ccccc3)o2)s1	none
CCCOC(=O)c1ccc(NC(=O)CCOc2ccccc2)cc1	Cycloheximide cs 13 (no result: Pf growth 48h)
O=c1cc(-c2ccccc2)[nH]c2ccc(Cl)cc12	Cycloheximide cs 43.6, Shiga inhibitor active (no result: Pf growth 96h, NS1 inh, Pf growth 48h, Sm TGR inh)
CN1CCN(/N=C/c2ccc(-c3ccccc3)cc2)CC1	Cycloheximide cs 49, Shiga inhibitor 63 (no result: NS1 inh)
CCOC(=O)c1c(C)[nH]c(O)c1C=Nc1ccccc1	Pf growth 96h inconclusive, Pf growth 48h inconclusive
COc1ccc(C(=O)NN=C(Cc2ccccc2)Cc2ccccc2)cc1OC	none
C#CCNC(=O)C1=C[C@@H](c2csc3ccccc23)C[C@@H](OCc2ccc(CO)cc2)O1	Pf growth 96h 5.2µM, Pf growth 48h inconclusive
CCOC(=O)/C(C#N)=C/c1c(N2CCN(C)CC2)nc2c(C)cccn2c1=O	none
CCOc1ncccc1C(=O)NCCN1C(=O)S/C(=C/c2cccs2)C1=O	none
COc1ccc(/C=C(/CC(=O)Nc2ccccc2)c2nc3ccccc3s2)cc1	Pf growth 96h inconclusive
CCc1ccc(-n2c(=O)c3c4c(sc3n(Cc3ccccc3C#N)c2=O)CCC4)cc1	none (no result: Pf growth 96h, NS1 inh, Pf growth 48h, Cycloheximide cs, Shiga inhibitor)
COc1ccc(-n2c(=O)c3sc4ccccc4c3n(Cc3ccccc3)c2=O)cc1	none (no result: Pf growth 96h, NS1 inh, Pf growth 48h, Cycloheximide cs, Shiga inhibitor)
O=C(O)c1cc2c(N3CCC(Cc4ccccc4)CC3)ncnc2s1	none (no result: NS1 inh)
O=C(Nc1ccc(F)cc1)Nc1sccc1-c1nc2ccccc2s1	Pf growth 96h inconclusive, Pf growth 48h 8.3µM
COc1cccc(C(=O)Nc2nc3ccccc3s2)c1	Pf growth 96h 15µM, Cycloheximide cs 35, Shiga inhibitor 57
COc1ccc(CN(C)Cc2ccccc2)c(OC)c1OC	none
Fc1ccc(-n2cc(-c3ccccc3)c3c(NN4CCOCC4)ncnc32)cc1	Pf growth 96h inconclusive, Pf growth 48h 15µM
CSc1ccc(NC(=O)Nc2cccn(Cc3ccccc3)c2=O)cc1	Cycloheximide cs 29, Shiga inhibitor 64
O=C(/C(C=Nc1cc2c(oc1=O)CCCC2=O)=C(\O)c1ccccc1)c1ccccc1	Cycloheximide cs 40, Shiga inhibitor 125 (no result: Sm TGR inh)
O=C1CC(N2CCC(Cc3ccccc3)CC2)C(=O)N1CCc1ccccc1 (configuration not stated)	Sm TGR inh 11µM (no result: Pf growth 48h)
COc1ccc(C(=O)COC(=O)CCCC(=O)Nc2ccc(C(C)=O)cc2)cc1	none (no result: Pf growth 96h, NS1 inh, Pf growth 48h, Cycloheximide cs, Shiga inhibitor)
COc1ccc(C(=O)COC(=O)CCC(=O)Nc2ccc(C(C)=O)cc2)cc1	Cycloheximide cs 40, Shiga inhibitor 47
CC(C)OC(=O)Nc1ccc2c(c1)N(C(=O)N1CCN(C)CC1)c1ccccc1CC2	Pf growth 96h inconclusive, Cycloheximide cs 29.8
CC1=CC(C)(C)N(S(=O)(=O)c2ccc(C)cc2)c2cc(C)ccc21	Pf growth 96h 9.3µM (no result: Pf growth 48h)
COc1cccc(-c2csc(N3CCN(C(=O)C4CCCCC4)CC3)n2)c1	none
